Results reported in PubChem BioAssay (Tox21).
Results filed as inconclusive are left out. Unmarked numbers belong to inactive results. Activity calls are given as the source filed them. Calls follow the shape of the dose curve; as a rule, active = well fitted activation curve with a large enough effect in the signal ratio in the repeat runs (not every such curve was filed as active); inconclusive = weak or mixed curves; inactive = flat fitted curve, though single readings scatter; the % refers to the signal ratio.

assay: qHTS assay to identify small molecule agonists of H2AX (AID 1224845); conditions: CHO-K1 phospho-H2AX Ser139 HTRF, 3 h; series mostly up to 154 µM; activation (H2AX phosphorylation): at the top concentration
Excerpt: National Center for Advancing Translational Sciences [NCATS]
NIH Chemical Genomics Center [NCGC]
U.S. Environmental Protection Agency [EPA]
National Institutes of Environmental Health Sciences [NIEHS]
National Toxicology Program [NTP]
U.S. Food and Drug Administration [FDA]
HTRF phospho-H2AX (Ser139) assay (Cisbio Bioassays, US) enables the quantitative detection of the histone variant H2AX when phosphorylated on serine 139. When double-stranded DNA breaks, either by ionizing radiation or endogenous physiological processes, H2AX becomes phosphorylated at Ser139. This phospho-Ser139 serves as a sensitive biomarker for the detection of such breaks, localizing the site of DNA repair. So, HTRF phospho-H2AX Ser139 is a pertinent assay to study genome stability, the cell cycle, DNA repair, and it serves as a biomarker for cancer, and to understand aging. Wild type CHO-K1 cells were used to identify the inducers of Phospho-H2AX Ser 139 from the Tox21 10K compound collections.
Tox21 Assay Protocol Summary:
The CHO-K1 cells suspended in culture medium containing 10% FBS were dispensed at 1000 cells/ 3 ul/well in 1536-well white wall/solid bottom plates (Greiner Bio-One North America, NC) using a Multidrop Combi (Thermo Fisher Scientific Inc., Waltham, MA). After the assay plates were incubated at 37C overnight, 23 nl of compounds at 15 concentrations (from 5-48 columns) or positive control (from 1 to 4 columns) were transferred to the assay plates using a Pintool station (Wako, San Diego, CA) into each well resulting in a final DMSO concentration of 0.76%. After 3hr incubation at 37C, 1 uL/well Supplemented Lysis buffer (diluted 100 fold blocking reagent in lysis buffer) (HTRF Phospho-H2A.X (S139) Assay kit from Cisbio US Inc., Bedford, MA) was added using a Flying Reagent Dispenser (FRD) (Aurora Discovery, CA). After 10sec spin at 1000 rpm in a plate centrifuge, the assay plates were incubated at room temperature for 30 min. Then followed by the addition of 1 uL/well detection buffer (containing a mixture of two antibodies, one labeled with cryptate, Anti pH2AX (S139)-K and another labeled with d2, Anti H2AX-d2) using FRD. After incubation at room temperature for 24 hr, the time resolved fluorescence at excitation 320 nm and emissions at 665 nm and 620 nm was measured using an Envision plate reader (PerkinElmer, Waltham, MA).
% is scaled to controls: 0 for no effect and ±100 for the full control effect; potency is read from the fitted curve at half-maximal effect.

SMILES | activation (H2AX phosphorylation) | Potency
NC/C=C/C(=O)O | -2.91% [at 70.9 µM] | 
CCCc1c2oc(C(=O)O)cc(=O)c2cc2c(=O)cc(C(=O)O)n(CC)c12 | -2.81% [at 70.9 µM] | 
c1ccc(CN(CC2=NCCN2)c2ccccc2)cc1 | -4.22% [at 70.9 µM] | 
NS(=O)(=O)c1cc(-c2nn[nH]n2)c(NCc2cccs2)cc1Cl | 0.175% [at 70.9 µM] | 
CCCCN1C[C@H](O)[C@@H](O)[C@H](O)[C@H]1CO | -0.81% [at 70.9 µM] | 
CNCCC(Oc1ccccc1OC)c1ccccc1 (stereo not given) | -3.26% [at 70.9 µM] | 
O=C(Cl)c1cccc([N+](=O)[O-])c1 | -2.12% | 
CC(C)(CO)[C@@H](O)C(=O)NCCC(=O)O | -2.41% | 
CC(C)(C)c1ccc(OC(=O)c2ccccc2O)cc1 | 0.774% | 
CCCS(=O)c1ccc2nc(NC(=O)OC)[nH]c2c1 (stereo not given) | -0.191% [at 70.9 µM] | 
CCC(=O)c1ccc2c(c1)N(CCCN(C)C)c1ccccc1S2 | 8.88% [at 70.9 µM] | 
NNS(=O)(=O)c1ccc(Oc2ccc(S(=O)(=O)NN)cc2)cc1 | 0.524% | 
CN(CCCN1c2ccccc2CCc2ccccc21)CC(=O)c1ccc(Cl)cc1 | 0.896% [at 70.9 µM] | 
CC(C)c1ccccc1 | -0.0652% | 
CC(C)NCC(O)COc1ccc(CCOCC2CC2)cc1 (stereo not given) | -0.256% [at 70.9 µM] | 
O=C1CCCCCCCCCCC(=O)OCCO1 | 0.461% | 
OC[C@H]1O[C@@H](O[C@H]2[C@H](O)[C@@H](O)[C@H](O)O[C@@H]2CO)[C@H](O)[C@@H](O)[C@H]1O | 0.0342% | 
CCCOCCC | -1.9% | 
CN(C)CC[C@@H](c1ccc(Cl)cc1)c1ccccn1 | -2.66% [at 70.9 µM] | 
CCCOc1ccc2c(c1)CC[C@@H]1[C@@H]2CC[C@]2(C)C(OC)CC[C@@H]12 (stereo not given in full) | -2.03% [at 70.9 µM] | 

SMILES | activation (H2AX phosphorylation) | Potency
FC(F)(F)C(F)(F)C(F)(F)C(F)(F)C(F)(F)C(F)(F)C(F)(F)C(F)(F)Br | 0.0784% [at 70.9 µM] | 
CCOC(=O)C(Br)c1ccccc1 (stereo not given) | -1.34% | 
CC(C)NC[C@@H](O)COc1cccc2ccccc12 | -4.51% [at 70.9 µM] | 
CC(C)=CCCC(C)CCOC=O (stereo not given) | -2.47% | 
CCCC(CCC)(C(=O)OCC)C(=O)OCC | 0.0807% [at 70.9 µM] | 
O=C1CCC(C2CCCCC2)CC1 | -4.24% | 
Cc1onc(-c2ccccc2)c1C(=O)Cl | 0.0935% [at 70.9 µM] | 
CCCNC(C)C(=O)Nc1c(C)csc1C(=O)OC (stereo not given) | -3.58% [at 70.9 µM] | 
CCCCCCCCc1ccc(S(=O)(=O)O)cc1 | 2% | 
CC1(O)CSC(C)(O)CS1 (stereo not given) | 0.179% | 
CCOC(=O)NCCC[Si](OCC)(OCC)OCC | -1.36% | 
COc1nc(C)nc(NC(=O)NS(=O)(=O)c2ccccc2OCCCl)n1 | 1.48% | 
CCCCNc1cc(C(=O)O)cc(S(N)(=O)=O)c1Oc1ccccc1 | -0.897% [at 70.9 µM] | 
CC/C=C\CCOC(=O)C(C)C | 1.02% | 
O=C(O)CN(CCN(CC(=O)O)CC(=O)O)CCN(CC(=O)O)CC(=O)O | 1.06% [at 31.6 µM] | 
N#CSCC(=O)O | -0.401% [at 70.9 µM] | 
Cc1ccsc1C(=CCCN1CCC[C@@H](C(=O)O)C1)c1sccc1C | 1.71% [at 70.9 µM] | 
CCCCCOc1ccc(C2SC(=O)NC2=O)cc1OCC (stereo not given) | 0.039% [at 70.9 µM] | 
CCCCCCOc1ccc(N)cc1 |  | 56.6 µM (active)
O=S(=O)(O)C(F)(F)F | 0.965% | 
